Test results as given in PubChem BioAssay AID1851 (National Center for Advancing Translational Sciences (NCATS), 2009).
In all, about 16,000 compounds went through this assay and about 5,800 (36%) were called active. Another 23% or so got no clear call; they are omitted. The list shows a part of the results. Values without a mark were called inactive. The call rests on the fitted dose curve; in most records, active means well fitted curve in the direction sought with a large enough effect; inconclusive means small, poorly fitted or top-dose-only effect, or effect the other way; inactive means no such curve, though single readings can be large or run the other way. Square brackets hold non-standard residues; d marks the D form. Peptide text beside a SMILES is read from it. * marks the point of attachment. ξ: configuration not given here. Cbz = O=C(OCc1ccccc1)*; ξA = CC(N)C(=O)O

These compounds were tested against Cytochrome P450 2C19 (Homo sapiens) (UniProt P33261) (assay: Cytochrome panel assay with activity outcomes). Settings: recombinant CYP, pro-luciferin dealkylation, luminescence, p450-cyp2c19; series mostly up to 57.1 µM.
On the % scale 0 is the no-effect control and ±100 the full control effect.

Sequence of Cytochrome P450 2C19 (Homo sapiens) (P33261 whole entry, looked up): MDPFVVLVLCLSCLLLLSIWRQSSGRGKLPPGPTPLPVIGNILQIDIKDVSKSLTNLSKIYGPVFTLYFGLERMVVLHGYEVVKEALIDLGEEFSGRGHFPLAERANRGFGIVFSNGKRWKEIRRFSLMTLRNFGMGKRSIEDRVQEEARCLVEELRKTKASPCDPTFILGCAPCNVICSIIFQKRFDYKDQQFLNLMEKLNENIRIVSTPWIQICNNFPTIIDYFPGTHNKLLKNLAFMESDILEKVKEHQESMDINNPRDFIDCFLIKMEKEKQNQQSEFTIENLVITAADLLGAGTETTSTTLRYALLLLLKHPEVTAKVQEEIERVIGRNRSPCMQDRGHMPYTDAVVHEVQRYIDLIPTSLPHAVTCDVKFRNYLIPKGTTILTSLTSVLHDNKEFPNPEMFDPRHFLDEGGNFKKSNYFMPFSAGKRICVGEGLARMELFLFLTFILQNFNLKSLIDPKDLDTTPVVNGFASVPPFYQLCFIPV

Row | Structure (SMILES) | AC50 | activity, negative = inhibition
1 | COC(=O)CCC(NC(=O)OCc1ccccc1)C(=O)NC(CC(C)C)C(=O)OC (configuration not stated) (Cbz-Glu(OMe)-Leu-OMe; configuration not given here) | 11.2 µM (active) | 
2 | Cc1ccc2c(c1)N(CC(=O)NC1CCCc3ccccc31)C(=O)CO2 (configuration not stated) | 2.51 µM (active) | 
3 | CN(C)c1ccc(-c2cncnc2N(C)Cc2ccco2)cc1 | 0.251 µM (active) | 
4 | CC(C)(C)NC[C@H](O)COc1cccc2c1CCCC2=O | inactive | 
5 | CCNc1ncc2nc(-c3ccc(OC)cc3)c(=O)n(-c3ccc(OC)cc3)c2n1 | inactive | 
6 | COc1cccc(-c2nccc(NCc3ccc(OC)cc3OC)n2)c1 | 2.51 µM (active) | 
7 | NS(=O)(=O)c1cc2c(cc1C(F)(F)F)N[C@H](Cc1ccccc1)NS2(=O)=O | inactive | 
8 | Nc1nc(-c2ccccc2)cc(-c2ccccc2O)n1 | 10 µM (active) | 
9 | Cc1cc(N2CCOCC2)nc2ccc(Cc3ccc4nc(N5CCOCC5)cc(C)c4c3)cc12 |  | -39.6% [at 11.4 µM]
10 | CCSc1nnc2n(N)c(=O)c3ccccc3n12 | inactive | 
11 | O=C1CSC(c2ccccc2F)N1c1cc(Cl)ccc1O (configuration not stated) | 0.891 µM (active) | 
12 | Cc1cc(=O)c2cc(Cl)ccc2[nH]1 | inactive | 
13 | N[C@@H](C(=O)O)c1cc(O)ccc1Cl | inactive | 
14 | Cc1ccc(NCCC(=O)c2ccc(Cl)cc2)cc1C | 1.26 µM (active) | 
15 | O=C1CC[C@H](N2C(=O)c3ccccc3C2=O)C(=O)N1 | inactive | 
16 | CCN=C(Nc1cccc(F)c1)SC1CC(=O)N(c2ccc(OC)cc2)C1=O (configuration not stated) | 3.98 µM (active) | 
17 | Cc1cnc2cc(Cl)ccc2c1SCC(=O)O |  | 24.8% [at 11.4 µM]
18 | CC(=O)[C@H]1CC[C@@H]2[C@H]3CC=C4C[C@@H](O)CC[C@]4(C)[C@H]3CC[C@]12C |  | -28.4% [at 25.6 µM]
19 | Cc1cc2ccccc2n1CCNC(=O)C1CCCC1 | 1.26 µM (active) | 
20 | COc1cc(C(=O)NCCC(C)C)c([N+](=O)[O-])cc1OC | inactive | 
21 | CC(=O)C1=NOC(CNC(=O)c2c(-c3ccccc3Cl)noc2C)C1 (configuration not stated) | 11.2 µM (active) | 
22 | c1c[nH]c(CN2CCN(Cc3ncc[nH]3)CC2)n1 |  | -25.8% [at 11.4 µM]
23 | O=c1c2ccc([N+](=O)[O-])c3cccc(c32)c2nc3ccccc3n12 | inactive | 

Row | Structure (SMILES) | AC50 | activity, negative = inhibition
24 | NC(=O)C[C@H](N)C(N)=O |  | -4.71% [at 11.4 µM]
25 | O=C(O)c1cc2c(cc1S(=O)(=O)O)[C@H]1[C@@H]([C@H]3[C@H]2[C@@]2(Cl)C(Cl)=C(Cl)[C@]3(Cl)C2(Cl)Cl)[C@]2(Cl)C(Cl)=C(Cl)[C@@]1(Cl)C2(Cl)Cl |  | -16.5% [at 11.4 µM]
26 | COc1ccc2c(c1)c(CC(=O)O)c(C)n2C(=O)c1ccc(Cl)cc1 | inactive | 
27 | Cc1ccccc1OCC(O)Cn1c(NCc2ccccc2)nc2c1c(=O)[nH]c(=O)n2C (configuration not stated) | inactive | 
28 | C=CC[C@@H]1C=C[C@H](O/N=C(\C)CCN2CCCc3nc(C)c(C)cc32)[C@H](CO)O1 |  | 29.1% [at 11.4 µM]
29 | Cc1cc(NC(=O)NC(=O)c2ccc(F)cc2F)n[nH]1 | 11.2 µM (active) | 
30 | COC(=O)CNC(=O)C(C)NC(=O)CNC(=O)OCc1ccccc1 (stereo not drawn) (Cbz-Gly-[ξA]-Gly-OMe) | 31.6 µM (active) | 
31 | Oc1ccc(Cn2c(-c3ccc(O)cc3)nc3ccccc32)cc1 |  | 87.1% [at 11.4 µM]
32 | Cc1ccc(/C=C/C(=O)N2CC(C)CC(C)C2)o1 (configuration not stated) | 11.2 µM (active) | 
33 | Cc1ccc(C)n1CCN1CCN(CC(=O)Nc2cc(C(F)(F)F)ccc2Cl)CC1 | 10 µM (active) | 
34 | COc1ccc(NC(=O)N2CCCC3(CCN(C(=O)c4cnccn4)CC3)C2)cc1 | inactive | 
35 | Cc1cccc(C)c1NC(=O)[C@H](C)N |  | 11.1% [at 25.6 µM]
36 | O=C1CC(c2ccccc2)Cc2nc(N3CCc4ccccc4C3)ncc21 (configuration not stated) | 3.98 µM (active) | 
37 | COc1ccc(CCn2c(C)cc(C(=O)CSc3nc(N)cc(=O)[nH]3)c2C)cc1 | 3.55 µM (active) | 
38 | Cc1ccccc1-c1cc(NCc2ccccc2)ncn1 | 3.16 µM (active) | 
39 | Cc1cccc(NC(=S)N2CCC(N(C)CC3CCCO3)CC2)c1C (configuration not stated) | inactive | 
40 | Cc1cccc(CSCCNC(=O)c2ccc(N(C)S(=O)(=O)c3ccccc3)cc2)c1 | 1.12 µM (active) | 
41 | O=C(Cn1cnc2ccccc2c1=O)Nc1nnc(SCc2ccccc2)s1 | 15.8 µM (active) | 
42 | COc1ncc2ncc(=O)n(CCC#N)c2n1 | inactive | 
43 | COc1ccc(C[C@@H]2c3cc(OC)c(OC)cc3CC[N@+]2(C)CCC(=O)OCCCCCOC(=O)CC[N@@+]2(C)CCc3cc(OC)c(OC)cc3[C@H]2Cc2ccc(OC)c(OC)c2)cc1OC |  | -12.9% [at 25.6 µM]
44 | CO[C@]1(NC(=O)CSCC#N)C(=O)N2C(C(=O)O)=C(CSc3nnnn3C)CS[C@H]21 | inactive | 
45 | O=C(CN1CCN(c2ncccn2)CC1)NCCC1=CCCCC1 | 4.47 µM (active) | 
46 | Cc1onc(-c2ccccc2Cl)c1C(=O)Nc1nnc(Cc2ccc(Cl)cc2)s1 | 15.8 µM (active) | 

Row | Structure (SMILES) | AC50 | activity, negative = inhibition
47 | Cc1ccc(OCC(=O)Nc2ccccc2N2CCOCC2)c(C)c1 | 3.98 µM (active) | 
48 | CN(C)c1ccc(-c2cncnc2NCc2ccccc2)cc1 | 0.398 µM (active) | 
49 | CCSc1nnc(-c2ccc(Cl)cc2)c2ccccc12 | 6.31 µM (active) | 
50 | COc1cc(/C=C(\C#N)C(=O)NCC2CCCO2)c([N+](=O)[O-])cc1OC (configuration not stated) | 11.2 µM (active) | 
51 | CSCC[C@H](C=O)NC(=O)[C@H](CC(C)C)NC(=O)[C@H](CC(C)C)NC(C)=O (Ac-Leu-Leu-[dM]-aldehyde) | inactive | 
52 | COc1cc(NC(=O)c2ccccc2)c(OC)cc1NC(=O)CN1CCN(c2ccccn2)CC1 | 17.8 µM (active) | 
53 | CCC/C=C(\CCC)C(NS(=O)(=O)c1cccc2cccnc12)c1ccc(C(=O)OC)cc1 (configuration not stated) | 3.16 µM (active) | 
54 | COc1[nH]c2ccc(F)cc2c1C(=O)OCC1CCN(CCNS(C)(=O)=O)CC1 | inactive | 
55 | COc1ccc(-c2nc3cnc(N4CCN(C)CC4)nc3n(C3CC3)c2=O)cc1 | inactive | 
56 | COC(=O)C/C=C\[C@@H](C)[C@@H](/C=N\O[C@@H](C)CN1CCCc2nc(C)c(C)cc21)OC |  | -26.4% [at 11.4 µM]
57 | O=c1cc(N2CCC(Cc3ccccc3)CC2)[nH]c(=O)n1C1CCCCC1 | 3.16 µM (active) | 
58 | CN1CCN(c2nc3cc(C(F)(F)F)ccc3n3cccc23)CC1 | 12.6 µM (active) | 
59 | CC(C)[C@H](NC(=O)OCc1ccccc1)C(=O)N[C@H](C=O)Cc1ccccc1 (Cbz-Val-Phe-aldehyde) | inactive | 
60 | CN(C)Cc1cc(O)c(O)c(CN(C)C)c1 |  | -24% [at 11.4 µM]
61 | COc1ccc([C@@H]2CC(=O)c3c(O)cc(O)cc3O2)cc1O | 5.01 µM (active) | 
62 | NC(=O)NC(=O)[C@H]1CCCC[C@@H]1C(=O)O |  | 12.1% [at 11.4 µM]
63 | O=C1[C@@H]2[C@@H](C(=O)N1c1ccc(OCc3ccccc3)cc1)[C@@H]1c3ccccc3[C@@H]2[n+]2ccccc21 |  | -10.9% [at 11.4 µM]
64 | COC(=O)N1CCC[C@@]2(CCN(c3ncccn3)C2)C1 | inactive | 
65 | COC(=O)c1cc(Br)c(=O)n(CCc2ccc(O)cc2)c1 | 3.55 µM (active) | 
66 | O=C(N/N=C/C=C/c1ccc([N+](=O)[O-])cc1)c1cccs1 | inactive | 
67 | Cc1ccccc1-c1cncnc1NCc1ccccc1 | 2 µM (active) | 
68 | CC(=O)NS(=O)(=O)c1ccc(NC(=O)NC2CCCCC2)cc1 | inactive | 
69 | COc1ccc(N(CC(=O)NN=C2CCCC2)S(=O)(=O)c2ccccc2)cc1 | 6.31 µM (active) | 

Row | Structure (SMILES) | AC50 | activity, negative = inhibition
70 | C[C@H](Oc1ccccc1)C(=O)N[C@@H]1C(=O)N2[C@@H]1SC(C)(C)[C@@H]2C(=O)O | inactive | 
71 | O=C(c1csnn1)N1CCC2(CC1)CCN(c1ccccn1)CC2 | inactive | 
72 | CC(C)C[C@H](NC(=O)[C@@H](O)[C@@H](N)Cc1ccccc1)C(=O)O | inactive | 
73 | O=C(NCc1ccco1)c1cc(C(=O)C2CC2)c[nH]1 | 25.1 µM (active) | 
74 | O=C(CCCn1c(=S)[nH]c2cc3c(cc2c1=O)OCO3)N1CCN(c2ccccc2)CC1 | 10 µM (active) | 
75 | CO[C@@H]1COC(=O)[C@H]2CCCN2C(=O)[C@@H](C)COC(=O)[C@H](COCc2ccccc2)NC(=O)C/C=C\[C@H]1C |  | 12.9% [at 11.4 µM]
76 | CCOc1ccc2nc(SCc3ccccc3C#N)sc2c1 | 1.26 µM (active) | 
77 | CCCCSc1nc(C)cc(NC(=S)Nc2ccc(OC)cc2)n1 | 2.51 µM (active) | 
78 | CC(=O)[C@@H](C)CCO[C@@]1(C)OCC[C@@H]1C |  | -8.65% [at 11.4 µM]
79 | Cc1ccc(S(=O)(=O)CCCS(=O)(=O)c2ccc(C)cc2)cc1 | 10 µM (active) | 
80 | CCCCN(CC)C(=O)Cc1ccccc1OC | 4.47 µM (active) | 
81 | COC(=O)c1ccc(OCC2c3cc(OC)c(OC)cc3CCN2C(=O)C2CC2)cc1 (configuration not stated) | 2.51 µM (active) | 
82 | COc1cccc(Nc2ncc3nc(C)c(=O)n(CCc4ccccc4)c3n2)c1 | inactive | 
83 | CC(=O)c1cccc(NC(=O)CCC2CCCC2)c1 | 3.55 µM (active) | 
84 | O=c1c([N+](=O)[O-])cc(C(F)(F)F)cn1Cc1c(Cl)cccc1Cl | 7.08 µM (active) | 
85 | CN(C)S(=O)(=O)c1ccc(C(=O)Nc2ccc(CN3CCCC3)cc2)cc1 | inactive | 
86 | Cc1c(NC(=O)C2CCN(S(=O)(=O)c3ccc(Cl)cc3)CC2)c(=O)n(-c2ccccc2)n1C | inactive | 
87 | CCCCOc1ccc(OC(=O)c2cccnc2)cc1 | 17.8 µM (active) | 
88 | CCCc1cc2c(cc1NC(=O)c1ccc(Br)cc1)OCO2 | 0.0794 µM (active) | 
89 | CO[C@H]1COC(=O)[C@H](C)NC(=O)C/C=C\[C@@H](C)[C@H](OC)COC(=O)[C@@H](OCc2ccccc2)/C=C\[C@@H]1C |  | 1.79% [at 11.4 µM]
90 | COc1ccc(C(C(=O)NC2CCCC2)N(C(=O)c2snc(-c3ccc(F)cc3)c2N)c2ccccc2)cc1 (configuration not stated) | inactive | 
91 | Cc1ccc(C2Nc3ccccc3C(=O)N2Cc2ccco2)cc1 (configuration not stated) | 2.82 µM (active) | 
92 | COc1cccc2c1C(=O)c1c(O)c3c(c(O)c1C2=O)C[C@](O)(C(=O)CO)C[C@H]3O[C@@H]1C[C@H](N)[C@H](O)[C@H](C)O1 | inactive | 
